# Reference: publication PMC5540273 (PLoS ONE, 2017)
# How the values were obtained:
# Conditions in all cases: concentration: 1 μM, replicates: in singlicate; n = 1
# CSF1R-autoinhibited = test system: CSF1R-autoinhibited
# CSF1R = test system: CSF1R
# CSK = test system: CSK
# CSNK1A1L = test system: CSNK1A1L
# CSNK1A1 = test system: CSNK1A1
# CSNK1D = test system: CSNK1D
# CSNK1E = test system: CSNK1E
# CSNK1G1 = test system: CSNK1G1
# CSNK1G2 = test system: CSNK1G2
# CSNK1G3 = test system: CSNK1G3
# CSNK2A1 = test system: CSNK2A1
# CSNK2A2 = test system: CSNK2A2
# CTK = test system: T1, CTK
# T1 construct: gene MATK
# DAPK1 = test system: DAPK1
# DAPK2 = test system: DAPK2
# DAPK3 = test system: DAPK3
# DCAMKL1 = test system: T2, DCAMKL1
# T2 construct: gene DCLK1
# DCAMKL2 = test system: T3, DCAMKL2
# T3 construct: gene DCLK2
# DCAMKL3 = test system: T4, DCAMKL3
# T4 construct: gene DCLK3
# DDR1 = test system: DDR1
# 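Also: KINOMEscan kinase panel screen.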
SMILES,%Inh (CSF1R-autoinhibited),%Inh (CSF1R),%Inh (CSK),%Inh (CSNK1A1L),%Inh (CSNK1A1),%Inh (CSNK1D),%Inh (CSNK1E),%Inh (CSNK1G1),%Inh (CSNK1G2),%Inh (CSNK1G3),%Inh (CSNK2A1),%Inh (CSNK2A2),%Inh (CTK),%Inh (DAPK1),%Inh (DAPK2),%Inh (DAPK3),%Inh (DCAMKL1),%Inh (DCAMKL2),%Inh (DCAMKL3),%Inh (DDR1)
C[C@@H]1CCN(C(=O)CO)C[C@@H]1N(C)c1ncnc2[nH]ccc12,19%,8%,21%,0%,33%,6%,0%,0%,0%,10%,0%,0%,14%,2%,7%,10%,6%,0%,90%,0%
O=C(CCO)NCCn1ccc2ncnc(Nc3ccc(Oc4cccc(C(F)(F)F)c4)c(Cl)c3)c21,0%,0%,3%,0%,0%,0%,0%,0%,0%,0%,0%,0%,0%,11%,0%,0%,39%,0%,0%,0%
COc1ccc(-c2oc3ncnc(N)c3c2-c2ccc(OC)cc2)cc1 [SB-589132],70%,61%,0%,12%,0%,11%,43%,0%,0%,12%,30%,40%,0%,0%,0%,37%,14%,7%,36%,94.6%
CN1c2ccc(-c3ccc(C(=O)NCCO)cc3)cc2-c2[nH]ncc2S1(=O)=O,25%,0%,9%,7%,4%,5%,3%,0%,0%,6%,25%,47%,0%,32%,36%,31%,26%,12%,2%,0%
CC(=O)Nc1n[nH]c2ncc(-c3ccccc3)cc12 [SB-548492],0%,19%,3%,21%,0%,0%,34%,0%,0%,4%,20%,25%,38%,100%,1%,0%,36%,15%,0%,0%
Nc1nc(-c2ccccn2)c(-c2ccnc3ccccc23)s1 [GW548057],58%,19%,3%,38%,89%,83%,79%,11%,0%,27%,0%,17%,0%,11%,13%,31%,23%,11%,6%,0%
Nc1nc(-c2cccnc2)c(-c2ccnc3ccccc23)s1 [GW684083],0%,1%,0%,9%,1%,65%,71%,10%,0%,13%,2%,1%,0%,0%,0%,0%,18%,4%,14%,0%
Cc1cccc(-c2nc(Nc3ccc4[nH]nnc4c3)c3ccccc3n2)n1 [GW867587],0%,0%,0%,0%,0%,4%,0%,0%,0%,0%,80%,45%,10%,0%,0%,0%,0%,0%,0%,0%
FC(F)(F)c1ccc(-c2cc(-c3c[nH]nc3-c3ccccn3)ccn2)cc1 [GW599550],33%,0%,0%,0%,0%,48%,45%,10%,13%,13%,0%,30%,0%,9%,16%,99.2%,10%,16%,0%,0%
Cl.Cn1ccc(-c2cccc(Nc3ccnc4cc(-c5nccs5)ccc34)c2)n1 [GW525701],29%,0%,0%,5%,0%,12%,21%,5%,0%,0%,0%,0%,0%,17%,0%,2%,13%,0%,26%,52%
Fc1cccc(COc2ccc(Nc3ncnc4cc[nH]c34)cc2Cl)c1,0%,6%,24%,6%,2%,0%,10%,18%,18%,4%,36%,22%,53%,20%,45%,22%,29%,8%,8%,9%
